# Columns and labels:
# Test in all cases: DAPPL (digital affinity profiling via proximity ligation, sequencing); 10 mM Tris-HCl pH 7.5, 50 mM NaCl, 1 mM DTT, 4% glycerol, room temperature, 30 min; GST-TFs on glutathione beads, 16-mer random dsDNA library, 0.1% formaldehyde crosslink after washing; high values mean tight binding
# [1] = biological target: T1, FLI1 (Homo sapiens, UniProt Q01543 1-452); settings: protein: recombinant; tags: N-terminal GST; dsDNA, one strand shown
# T1 sequence: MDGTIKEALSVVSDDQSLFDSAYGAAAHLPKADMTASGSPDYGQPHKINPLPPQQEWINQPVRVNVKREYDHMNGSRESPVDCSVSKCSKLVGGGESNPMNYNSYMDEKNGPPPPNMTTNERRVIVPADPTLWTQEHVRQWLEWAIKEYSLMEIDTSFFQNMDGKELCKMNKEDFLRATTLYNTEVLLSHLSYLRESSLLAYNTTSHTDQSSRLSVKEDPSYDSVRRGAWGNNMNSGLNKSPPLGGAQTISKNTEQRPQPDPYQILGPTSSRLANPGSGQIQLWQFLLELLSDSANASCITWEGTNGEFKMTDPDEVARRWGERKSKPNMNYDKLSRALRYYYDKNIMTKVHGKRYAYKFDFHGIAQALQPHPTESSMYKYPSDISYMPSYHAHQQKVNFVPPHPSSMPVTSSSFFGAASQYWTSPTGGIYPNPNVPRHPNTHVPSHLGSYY
# Procedure, shortened: (§1)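 The binding signal reported is, for every hexamer, its read frequency for a factor over its read frequency for the tag-only sample. Reads came from pools of yeast-expressed, GST-fused human transcription factors on glutathione beads, barcoded with DNA and mixed with that sample, which were incubated with 200 nmole of a random double-stranded 16-mer DNA library in Tris/NaCl/DTT/glycerol buffer at room temperature for 30 min. After washing, the pools were crosslinked with 0.1% formaldehyde, proximity-ligated with BsaI/T4 ligase for 1 h at 37 °C, PCR-amplified and sequenced on an Illumina NextSeq500.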
# [2] = biological target: T2, ELK1 (Homo sapiens, UniProt P19419 1-428); settings: protein: recombinant; tags: N-terminal GST; dsDNA, one strand shown
# T2 sequence: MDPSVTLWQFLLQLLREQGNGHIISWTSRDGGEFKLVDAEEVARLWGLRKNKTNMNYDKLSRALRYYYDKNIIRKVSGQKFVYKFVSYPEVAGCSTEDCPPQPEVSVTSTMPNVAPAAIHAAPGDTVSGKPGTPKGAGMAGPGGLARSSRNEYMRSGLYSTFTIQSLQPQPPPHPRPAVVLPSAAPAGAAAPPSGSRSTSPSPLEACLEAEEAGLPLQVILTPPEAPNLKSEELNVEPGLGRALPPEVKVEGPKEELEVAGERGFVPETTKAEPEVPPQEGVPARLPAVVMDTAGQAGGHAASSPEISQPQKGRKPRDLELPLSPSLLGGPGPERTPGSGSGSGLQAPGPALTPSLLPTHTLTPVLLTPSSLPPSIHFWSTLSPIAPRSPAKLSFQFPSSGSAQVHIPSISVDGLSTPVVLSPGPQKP
# Procedure, shortened: as §1
# [3] = biological target: T3, GABPA (Homo sapiens, UniProt Q06546 1-454); settings: protein: recombinant; tags: N-terminal GST; dsDNA, one strand shown
# T3 sequence: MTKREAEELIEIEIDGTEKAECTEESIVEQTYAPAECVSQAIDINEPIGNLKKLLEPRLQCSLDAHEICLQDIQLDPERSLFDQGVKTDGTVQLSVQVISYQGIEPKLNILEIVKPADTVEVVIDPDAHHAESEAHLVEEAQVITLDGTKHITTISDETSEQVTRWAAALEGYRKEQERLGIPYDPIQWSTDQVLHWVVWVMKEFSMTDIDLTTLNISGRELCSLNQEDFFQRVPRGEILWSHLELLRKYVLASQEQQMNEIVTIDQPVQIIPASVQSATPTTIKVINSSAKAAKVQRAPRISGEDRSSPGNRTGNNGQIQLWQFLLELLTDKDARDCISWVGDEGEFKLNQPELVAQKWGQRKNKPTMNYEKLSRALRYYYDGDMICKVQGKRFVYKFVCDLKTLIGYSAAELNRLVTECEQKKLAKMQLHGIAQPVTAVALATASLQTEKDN
# Procedure, shortened: as §1
# [4] = biological target: T4, ERG (Homo sapiens, UniProt P11308 1-479); settings: protein: recombinant; tags: N-terminal GST; dsDNA, one strand shown
# T4 sequence: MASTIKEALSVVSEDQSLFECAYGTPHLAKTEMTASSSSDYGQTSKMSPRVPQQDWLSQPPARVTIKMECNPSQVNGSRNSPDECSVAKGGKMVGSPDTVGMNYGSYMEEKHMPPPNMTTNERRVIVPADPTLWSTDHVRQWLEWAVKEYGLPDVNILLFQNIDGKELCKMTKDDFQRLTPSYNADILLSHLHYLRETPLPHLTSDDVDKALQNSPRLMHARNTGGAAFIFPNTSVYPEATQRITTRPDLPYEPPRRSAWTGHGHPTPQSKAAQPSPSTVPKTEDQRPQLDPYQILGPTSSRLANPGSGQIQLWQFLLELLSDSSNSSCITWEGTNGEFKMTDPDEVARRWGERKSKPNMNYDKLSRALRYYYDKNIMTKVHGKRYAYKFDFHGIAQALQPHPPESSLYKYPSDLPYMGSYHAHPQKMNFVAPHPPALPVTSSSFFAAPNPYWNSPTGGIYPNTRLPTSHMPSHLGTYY
# Procedure, shortened: as §1
# [5] = biological target: ELF1 (Homo sapiens, UniProt P32519 1-619); settings: protein: recombinant; tags: N-terminal GST; dsDNA, one strand shown
# Chain of ELF1 (P32519 whole entry): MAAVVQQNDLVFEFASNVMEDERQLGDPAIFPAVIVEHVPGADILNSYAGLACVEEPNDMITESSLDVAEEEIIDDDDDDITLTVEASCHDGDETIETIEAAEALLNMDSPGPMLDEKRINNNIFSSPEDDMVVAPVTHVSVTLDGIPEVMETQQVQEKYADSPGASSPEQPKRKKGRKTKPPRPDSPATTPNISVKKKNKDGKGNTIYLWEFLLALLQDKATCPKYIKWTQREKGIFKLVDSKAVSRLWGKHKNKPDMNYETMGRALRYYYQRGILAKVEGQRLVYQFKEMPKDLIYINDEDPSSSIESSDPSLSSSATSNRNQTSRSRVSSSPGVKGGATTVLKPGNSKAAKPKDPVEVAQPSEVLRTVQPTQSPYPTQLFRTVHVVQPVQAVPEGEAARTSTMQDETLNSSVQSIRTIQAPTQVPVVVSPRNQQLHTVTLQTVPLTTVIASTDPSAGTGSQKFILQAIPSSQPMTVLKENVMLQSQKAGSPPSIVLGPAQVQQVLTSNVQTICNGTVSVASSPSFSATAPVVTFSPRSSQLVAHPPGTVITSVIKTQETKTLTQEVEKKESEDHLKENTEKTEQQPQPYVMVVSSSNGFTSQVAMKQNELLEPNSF
# Procedure, shortened: as §1
# [6] = biological target: T5, EHF (Homo sapiens, UniProt Q9NZC4 1-300); settings: protein: recombinant; tags: N-terminal GST; dsDNA, one strand shown
# T5 sequence: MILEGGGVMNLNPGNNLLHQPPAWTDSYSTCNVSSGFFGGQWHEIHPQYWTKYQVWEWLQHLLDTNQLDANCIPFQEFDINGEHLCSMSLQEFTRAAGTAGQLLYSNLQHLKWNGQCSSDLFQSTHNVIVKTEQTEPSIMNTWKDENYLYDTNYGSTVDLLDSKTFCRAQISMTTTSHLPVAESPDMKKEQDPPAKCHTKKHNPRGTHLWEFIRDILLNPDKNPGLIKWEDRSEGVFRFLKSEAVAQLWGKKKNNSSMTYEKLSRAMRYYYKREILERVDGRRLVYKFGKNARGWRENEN
# Procedure, shortened: as §1
# [7] = biological target: SPI1 (Homo sapiens, UniProt P17947 1-270); settings: protein: recombinant; tags: N-terminal GST; dsDNA, one strand shown
# Procedure, shortened: as §1
# [8] = biological target: SPIB (Homo sapiens, UniProt Q01892 1-262); settings: protein: recombinant; tags: N-terminal GST; dsDNA, one strand shown
# Chain of SPIB (Q01892 whole entry): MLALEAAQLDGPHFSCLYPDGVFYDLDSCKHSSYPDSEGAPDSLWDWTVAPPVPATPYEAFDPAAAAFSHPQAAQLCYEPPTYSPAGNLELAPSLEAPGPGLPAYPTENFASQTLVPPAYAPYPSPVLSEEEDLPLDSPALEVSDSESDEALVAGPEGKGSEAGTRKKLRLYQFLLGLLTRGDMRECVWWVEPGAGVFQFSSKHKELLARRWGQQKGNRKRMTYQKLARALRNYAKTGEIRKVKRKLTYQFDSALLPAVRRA
# Procedure, shortened: as §1
# [9] = biological target: T6, ELK3 (Homo sapiens, UniProt P41970 1-407); settings: protein: recombinant; tags: N-terminal GST; dsDNA, one strand shown
# T6 sequence: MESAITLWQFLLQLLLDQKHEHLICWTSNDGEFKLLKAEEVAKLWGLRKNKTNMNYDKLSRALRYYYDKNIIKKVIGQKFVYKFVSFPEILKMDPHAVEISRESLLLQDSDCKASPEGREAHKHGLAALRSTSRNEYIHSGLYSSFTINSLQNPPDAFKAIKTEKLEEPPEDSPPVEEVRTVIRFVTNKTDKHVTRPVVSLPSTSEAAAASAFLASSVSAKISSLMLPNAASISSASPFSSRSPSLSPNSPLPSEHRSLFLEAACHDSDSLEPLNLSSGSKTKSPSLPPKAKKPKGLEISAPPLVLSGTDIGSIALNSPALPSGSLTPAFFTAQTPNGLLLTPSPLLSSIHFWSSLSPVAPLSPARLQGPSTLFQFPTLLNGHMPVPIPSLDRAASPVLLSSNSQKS
# Procedure, shortened: as §1
# [10] = biological target: T7, FEV (Homo sapiens, UniProt Q99581 1-238); settings: protein: recombinant; tags: N-terminal GST; dsDNA, one strand shown
# T7 sequence: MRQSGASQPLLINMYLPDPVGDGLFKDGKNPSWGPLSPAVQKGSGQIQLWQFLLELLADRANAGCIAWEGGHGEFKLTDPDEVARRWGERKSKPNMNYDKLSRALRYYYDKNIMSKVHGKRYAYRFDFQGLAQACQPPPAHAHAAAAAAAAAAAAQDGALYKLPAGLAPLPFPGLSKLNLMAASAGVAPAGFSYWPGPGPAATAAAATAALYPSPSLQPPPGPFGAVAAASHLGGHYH
# Procedure, shortened: as §1
# [11] = biological target: ETV5 (Homo sapiens, UniProt P41161 1-510); settings: protein: recombinant; tags: N-terminal GST; dsDNA, one strand shown
# Chain of ETV5 (P41161 whole entry): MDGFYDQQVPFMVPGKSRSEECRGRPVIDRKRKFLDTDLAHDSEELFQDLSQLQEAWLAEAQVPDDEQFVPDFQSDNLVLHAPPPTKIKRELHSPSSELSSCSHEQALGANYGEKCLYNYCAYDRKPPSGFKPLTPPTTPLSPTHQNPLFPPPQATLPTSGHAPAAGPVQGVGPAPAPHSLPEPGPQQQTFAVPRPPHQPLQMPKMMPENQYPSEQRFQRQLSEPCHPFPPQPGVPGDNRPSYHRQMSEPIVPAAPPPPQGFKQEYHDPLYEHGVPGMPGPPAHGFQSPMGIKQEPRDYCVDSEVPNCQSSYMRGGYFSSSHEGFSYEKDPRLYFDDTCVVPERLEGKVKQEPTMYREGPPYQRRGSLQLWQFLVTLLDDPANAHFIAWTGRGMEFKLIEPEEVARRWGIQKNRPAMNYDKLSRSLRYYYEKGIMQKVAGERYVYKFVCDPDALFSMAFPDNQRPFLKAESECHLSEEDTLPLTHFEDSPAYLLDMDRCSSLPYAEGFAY
# Procedure, shortened: as §1
# [12] = biological target: HSF1 (Homo sapiens, UniProt Q00613 1-529); settings: protein: recombinant; tags: N-terminal GST; chain copies: 3; dsDNA, one strand shown
# Chain of HSF1 (Q00613 whole entry): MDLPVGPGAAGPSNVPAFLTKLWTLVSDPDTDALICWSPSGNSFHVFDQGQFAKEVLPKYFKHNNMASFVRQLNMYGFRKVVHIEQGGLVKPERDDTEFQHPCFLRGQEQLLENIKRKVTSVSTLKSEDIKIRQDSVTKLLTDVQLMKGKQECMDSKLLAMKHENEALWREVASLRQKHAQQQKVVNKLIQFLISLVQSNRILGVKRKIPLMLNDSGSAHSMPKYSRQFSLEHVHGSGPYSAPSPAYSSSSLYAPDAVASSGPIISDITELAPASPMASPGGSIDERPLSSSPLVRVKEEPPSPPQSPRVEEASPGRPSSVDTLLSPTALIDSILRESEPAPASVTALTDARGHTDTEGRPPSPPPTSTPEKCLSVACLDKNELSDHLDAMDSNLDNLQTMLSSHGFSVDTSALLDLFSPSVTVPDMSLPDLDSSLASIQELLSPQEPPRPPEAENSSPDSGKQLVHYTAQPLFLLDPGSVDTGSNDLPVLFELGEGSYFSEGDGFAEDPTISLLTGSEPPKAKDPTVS
# Procedure, shortened: as §1
# [13] = biological target: T8, SPIC (Homo sapiens, UniProt Q8N5J4 1-248); settings: protein: recombinant; tags: N-terminal GST; dsDNA, one strand shown
# T8 sequence: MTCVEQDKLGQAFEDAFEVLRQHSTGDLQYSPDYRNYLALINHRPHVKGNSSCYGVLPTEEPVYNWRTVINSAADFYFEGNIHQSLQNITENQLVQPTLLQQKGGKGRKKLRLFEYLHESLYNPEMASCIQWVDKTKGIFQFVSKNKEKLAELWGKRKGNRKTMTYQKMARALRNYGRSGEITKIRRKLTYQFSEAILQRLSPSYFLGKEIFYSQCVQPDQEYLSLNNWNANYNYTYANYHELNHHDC
# Procedure, shortened: as §1
# [14] = biological target: ELF4 (Homo sapiens, UniProt Q99607 1-663); settings: protein: recombinant; tags: N-terminal GST; dsDNA, one strand shown
# Chain of ELF4 (Q99607 whole entry): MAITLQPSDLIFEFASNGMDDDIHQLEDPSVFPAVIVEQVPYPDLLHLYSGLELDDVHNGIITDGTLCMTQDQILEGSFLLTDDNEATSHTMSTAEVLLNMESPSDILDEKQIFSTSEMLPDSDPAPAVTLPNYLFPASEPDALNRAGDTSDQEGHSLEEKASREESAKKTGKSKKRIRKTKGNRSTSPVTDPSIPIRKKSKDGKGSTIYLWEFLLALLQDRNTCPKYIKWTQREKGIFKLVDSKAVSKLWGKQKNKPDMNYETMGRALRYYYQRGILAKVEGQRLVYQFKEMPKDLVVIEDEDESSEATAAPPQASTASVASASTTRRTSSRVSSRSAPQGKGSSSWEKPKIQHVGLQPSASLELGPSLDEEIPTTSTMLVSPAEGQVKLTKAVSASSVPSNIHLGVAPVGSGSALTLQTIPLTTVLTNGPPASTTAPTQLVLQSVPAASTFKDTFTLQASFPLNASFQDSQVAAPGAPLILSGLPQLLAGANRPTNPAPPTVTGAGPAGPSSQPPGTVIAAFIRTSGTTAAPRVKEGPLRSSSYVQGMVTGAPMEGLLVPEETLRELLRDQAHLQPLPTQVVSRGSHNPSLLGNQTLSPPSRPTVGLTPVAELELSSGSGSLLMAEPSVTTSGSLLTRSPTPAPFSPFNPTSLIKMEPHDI
# Procedure, shortened: as §1
# [15] = biological target: T9, ELK4 (Homo sapiens, UniProt P28324-2 1-405); settings: protein: recombinant; tags: N-terminal GST; dsDNA, one strand shown
# T9 sequence: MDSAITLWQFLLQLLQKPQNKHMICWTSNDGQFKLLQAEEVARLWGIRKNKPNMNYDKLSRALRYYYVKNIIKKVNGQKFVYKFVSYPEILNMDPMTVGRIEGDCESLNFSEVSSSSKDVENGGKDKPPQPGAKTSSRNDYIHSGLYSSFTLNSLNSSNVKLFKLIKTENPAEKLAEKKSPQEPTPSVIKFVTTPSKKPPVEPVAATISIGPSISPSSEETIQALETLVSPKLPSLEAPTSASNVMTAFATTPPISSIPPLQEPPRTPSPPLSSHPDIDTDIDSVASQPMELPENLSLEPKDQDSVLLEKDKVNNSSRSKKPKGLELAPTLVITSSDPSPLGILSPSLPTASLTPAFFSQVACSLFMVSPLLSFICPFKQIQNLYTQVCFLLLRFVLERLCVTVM
# Procedure, shortened: as §1
# [16] = biological target: T10, ETV2 (Homo sapiens, UniProt O00321 1-342); settings: protein: recombinant; tags: N-terminal GST; dsDNA, one strand shown
# T10 sequence: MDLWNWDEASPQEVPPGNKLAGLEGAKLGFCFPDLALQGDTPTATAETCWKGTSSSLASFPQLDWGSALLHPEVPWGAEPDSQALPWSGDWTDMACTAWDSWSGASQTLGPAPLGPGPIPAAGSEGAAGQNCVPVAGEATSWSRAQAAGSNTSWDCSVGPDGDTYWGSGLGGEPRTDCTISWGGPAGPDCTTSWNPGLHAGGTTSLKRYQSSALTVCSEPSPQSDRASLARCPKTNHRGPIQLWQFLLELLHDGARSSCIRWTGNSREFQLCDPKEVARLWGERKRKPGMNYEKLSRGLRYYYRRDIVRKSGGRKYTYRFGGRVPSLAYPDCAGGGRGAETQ
# Procedure, shortened: as §1
# [17] = biological target: T11, ELF3 (Homo sapiens, UniProt P78545 1-371); settings: protein: recombinant; tags: N-terminal GST; dsDNA, one strand shown
# T11 sequence: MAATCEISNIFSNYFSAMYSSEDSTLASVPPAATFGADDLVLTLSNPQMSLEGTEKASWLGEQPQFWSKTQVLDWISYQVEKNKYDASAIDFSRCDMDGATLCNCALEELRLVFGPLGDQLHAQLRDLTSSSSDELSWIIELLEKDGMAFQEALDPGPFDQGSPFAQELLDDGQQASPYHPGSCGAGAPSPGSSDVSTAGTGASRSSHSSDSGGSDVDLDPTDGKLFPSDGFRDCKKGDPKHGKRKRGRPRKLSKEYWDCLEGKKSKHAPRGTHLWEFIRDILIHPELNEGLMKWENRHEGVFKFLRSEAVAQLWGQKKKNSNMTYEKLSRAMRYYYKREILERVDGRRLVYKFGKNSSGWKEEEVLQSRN
# Procedure, shortened: as §1
# [18] = biological target: CRX (Homo sapiens, UniProt O43186 1-299); settings: protein: recombinant; tags: N-terminal GST; dsDNA, one strand shown
# Chain of CRX (O43186 whole entry): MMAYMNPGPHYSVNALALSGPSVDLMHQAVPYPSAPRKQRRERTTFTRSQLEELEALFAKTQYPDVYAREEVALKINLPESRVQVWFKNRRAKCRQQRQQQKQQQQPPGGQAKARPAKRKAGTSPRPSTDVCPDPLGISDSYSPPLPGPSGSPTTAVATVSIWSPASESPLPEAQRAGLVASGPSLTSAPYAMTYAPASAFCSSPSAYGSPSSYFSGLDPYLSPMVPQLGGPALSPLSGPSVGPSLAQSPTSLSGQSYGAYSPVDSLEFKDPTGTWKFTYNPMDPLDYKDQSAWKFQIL
# Procedure, shortened: as §1
sequence,measurement,setting,value
CGATAT,binding signal,[1],"1.14 fold enrichment (6-mer frequency, TF over GST control)"
same,binding signal,[2],"1.03 fold enrichment (6-mer frequency, TF over GST control)"
same,binding signal,[3],"1.08 fold enrichment (6-mer frequency, TF over GST control)"
same,binding signal,[4],"1.03 fold enrichment (6-mer frequency, TF over GST control)"
same,binding signal,[5],"1.12 fold enrichment (6-mer frequency, TF over GST control)"
same,binding signal,[6],"1.1 fold enrichment (6-mer frequency, TF over GST control)"
same,binding signal,[7],"1.03 fold enrichment (6-mer frequency, TF over GST control)"
same,binding signal,[8],"1.02 fold enrichment (6-mer frequency, TF over GST control)"
same,binding signal,[9],"1.06 fold enrichment (6-mer frequency, TF over GST control)"
same,binding signal,[10],"1.07 fold enrichment (6-mer frequency, TF over GST control)"
same,binding signal,[11],"1.05 fold enrichment (6-mer frequency, TF over GST control)"
same,binding signal,[12],"1.06 fold enrichment (6-mer frequency, TF over GST control)"
same,binding signal,[13],"1.11 fold enrichment (6-mer frequency, TF over GST control)"
same,binding signal,[14],"1.11 fold enrichment (6-mer frequency, TF over GST control)"
same,binding signal,[15],"1.19 fold enrichment (6-mer frequency, TF over GST control)"
same,binding signal,[16],"1.19 fold enrichment (6-mer frequency, TF over GST control)"
same,binding signal,[17],"1.14 fold enrichment (6-mer frequency, TF over GST control)"
same,binding signal,[18],"1.03 fold enrichment (6-mer frequency, TF over GST control)"
